In the library only some 3.5% were active in any assay of this set; here they are far more common.
TROY signal inh: TROY signaling inhibition | AID 1347056 | inhibition, % at 10 µM | actives 0.98% (n = 360,000) | Q293 LMP1-TROYcd NF-kB luciferase reporter, 4 h;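 active = compounds whose plate-normalised and pattern-corrected inhibition of the luciferase reporter signal at the single screening dose is 50% or more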
HSP90 inh: inhibitors of HSP90 luciferase refolding in rabbit reticulocyte lysate. luciferase refolding luminescence, 3 h. inhibition, % at 5.6 µM. actives 0.91% (n = 290,000);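 active = inhibition above the screen-wide mean plus 3 SD, computed separately per campaign, cut at about 16% in these data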;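 also: 0% = DMSO wells and 100% = 60 µM geldanamycin wells; inhibitors lower the luminescence because luciferase stays unfolded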
Platelet DG rel: modulates dense granule release in human platelets | human platelet-rich plasma, SFLLRN dense granule ATP release, luminescence | actives 0.22% (n = 300,000) | inhibition, %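 (compounds screened at 7.5 µM in platelet-rich plasma)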 | AID 1663;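 active = mean replicate score, as percent of positive control, at or above 50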
PPC-1+TRAIL kill: kills PPC-1 cancer cells in the presence of TRAIL; actives 0.41% (n = 220,000); AID 1443; cell killing (% activity), % at 4 µM or 5 µM; PPC-1 cells + TRAIL, ATPLite viability luminescence;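 active = cell killing above 50% in the first pass at 4 µM, then a duplicate retest at 5 µM averaging 50% or more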;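 also: plate controls were cells with TRAIL plus DMSO for no effect and medium-only wells lacking cells for full effect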
TWEAK Fn14 block: inhibitors of TWEAK-Fn14 interaction signaling; TWEAK-stimulated Fn14 reporter cells, luciferase luminescence, 8 h; actives 2% (n = 360,000); inhibition, % at 10 µM; in the data active = inhibition above about 50%
C8 TRAIL sens: sensitizes caspase-8 expressing cells to TRAIL. NB7+C8 cells + TRAIL, ATPlite viability luminescence. inhibition (viability loss, TRAIL sensitization), % at 10 µM. actives 1% (n = 360,000). AID 624354;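 active = compounds causing at least 50% loss of cell viability in the single-dose screen, relative to plate controls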
An asterisk follows results filed as active; x = no result given.

SMILES	TROY signal inh	HSP90 inh	Platelet DG rel	PPC-1+TRAIL kill	TWEAK Fn14 block	C8 TRAIL sens
COc1ccc(-n2[nH]c(C)cc2=O)cc1	17	17*	4	14	-2	-33
CC(C)(C)N=C1NC(=NC(C)(C)C)c2ccccc21	-23	1	-5	19	53*	-9
CS(=O)(=O)c1ccc(C(=O)OCC(=O)c2ccc(Cl)s2)cc1	14	x	-1	x	-4	-15
Cc1ccc(-n2cccc2/C=C2/C(=N)N3C(=NC2=O)SN=C3S(C)(=O)=O)cc1	32	-3	8	4	-19	1
O=C(Nc1nc(-c2ccccc2)cs1)C1CCCN(S(=O)(=O)c2ccccc2)C1 (stereo not given)	46	5	6	-8	88*	18
O=[N+]([O-])c1cc([N+](=O)[O-])c(Oc2cc(F)cc(F)c2)cc1NN1CCCCC1	-29	x	x	x	-14	8
O=c1[nH]c(CSc2ccccn2)nc2c1oc1ccccc12	46	7	4	31	65*	30
Fc1cccc2sc(Nc3nc4cc5c(cc4s3)OCO5)nc12	-70	-3	6	31	-25	11
CC(C)N1CCc2c(sc(NC(=O)c3ccc([N+](=O)[O-])o3)c2C(N)=O)C1	7	5	0	x	-5	52*
O=c1n(Cc2ccccc2)c(O)c2n1Cc1ccccc1N=C2c1ccc(C(F)(F)F)cc1	12	x	x	x	13	-6
O=C(OCc1cccc(C(F)(F)F)c1)c1cc(S(=O)(=O)N2CCOCC2)ccc1F	4	x	-2	x	-29	72*
CCCC(=O)N1CCN(c2ccc(NC(=O)c3cc4ccccc4o3)cc2Cl)CC1	81*	1	3	30	95*	54*
O=C(CSCc1ccccc1)NNC(=S)Nc1cccc(Cl)c1Cl	x	-3	22	9	64*	1
O=S(=O)(NCCc1ccc(F)cc1)c1ccc(F)cc1Br	-22	x	x	x	6	2
CC1(C(=O)NS(=O)(=O)c2ccccc2)CCN1C(=O)CC1CC1 (stereo not given)	4	x	x	x	-4	2
COc1ccc(-c2cc(C(=O)c3c(N)n(C)c(=O)n(C)c3=O)c3ccccc3n2)cc1	-12	5	18	77*	-43	81*
O=C(O)Cn1cc(/C=c2/sc3nc4ccccc4n3c2=O)c2ccccc21	35	2	10	5	-24	0
COc1cccc(N2CCN(C(=O)c3ccc(Cl)c(S(=O)(=O)N4CCCCCC4)c3)CC2)c1	-10	x	x	x	3	0
CC(=O)c1cc(F)ccc1OCC(=O)N1CCCc2ccccc21	-55	-2	2	x	13	5
Cc1ccc(S(=O)(=O)Cc2ccc(C(=O)NCCCN3CCN(C)CC3)o2)cc1	76*	4	0	8	84*	0
O=C1N/C(=C\c2ccc(O)cc2)C(=O)c2ccccc21	30	9	80*	8	18	25
COc1ccc(Nc2oc(COc3ccc(Cl)cc3)nc2C#N)cc1	32	4	-4	9	88*	11
CCOC(=O)CSc1nc2c(c(=O)[nH]1)C(C)(CC)Cc1ccccc1-2 (stereo not given)	-11	0	-6	x	-11	35
Cc1cc(=O)[nH]c(-n2[nH]c(C)cc2=O)n1	8	-2	-1	13	-39	-6
CC(=O)CC1=NC(C)(C)Cc2ccccc21	53*	-3	2	-22	20	-5
COc1cc(/C=C/C(=O)O)cc(S(=O)(=O)NCCCC(=O)O)c1OC	14	0	-1	-2	11	-2
Cc1cc(Cl)cc2sc(NC(=O)c3ccco3)nc12	-56	0	0	x	6	10
Fc1ccc(-c2nnc(CN3CCC(c4nc5ccccc5s4)CC3)o2)cc1	23	6	x	4	53*	11
Cc1ccc(S(=O)(=O)N2CCOCC2)cc1C(=O)Nc1ccc2c(c1)OCCO2	4	x	x	x	5	-18
O=C1C(=Cc2ccc(Cl)cc2)Cc2ccccc21	-48	x	x	x	-15	16
